Results filed as inconclusive are left out. Calls of active or inactive are those of the source. Calls follow the shape of the dose curve; as a rule, active = well fitted inhibition curve with a large enough effect; inconclusive = small, poorly fitted or top-dose-only effect; inactive = no such curve, though single readings can be large or run the other way.
system: Zika virus NS2B-NS3 protease (unlinked complex); assay: Primary screen GU Rhodamine qHTS for Zika virus inhibitors: Unlinked NS2B-NS3 protease assay (AID 1347159); details: Recombinant ZIKV NS2B-NS3 protease, Rhodamine110 substrate fluorescence; series mostly up to 107 µM; activity change, negative = inhibition: at the top concentration; also: nearly all actives have a fitted effect of over 60% in size
In short: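 Unlinked NS2B/NS3, 25 nM; Rhod110 peptide, 1.5 microM; compounds, up to 114 microM. Reaction run 15 min at RT in 10 mM Tris-HCl pH 8.0, 0.01% Tween 20; kinetic fluorescence change fitted with a 4-parameter Hill model.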
% is scaled to controls: 0 for no effect and ±100 for the full control effect.

| Compound | activity change, negative = inhibition | Potency |
| --- | --- | --- |
| COC1CC(OC2CCC3(C)C(=CCC4C3CCC3(C)C(C(C)O)CCC43O)C2)OC(C)C1OC1OC(C)C(OC2OC(COC3OC(COC4OC(CO)C(O)C(O)C4O)C(O)C(O)C3O)C(O)C(O)C2O)C(OC)C1O (stereo not given) | 0.333% [at 32.5 µM] (inactive) | – |
| N#Cc1ccc2[nH]c(O)c(-c3ccc(CN4CCOCC4)cn3)c2c1 | – | inactive |
| CC1CCC2C(C(=O)O)=CC3C(O)C(C)(C)CC123 (stereo not given) | -2.55% (inactive) | – |

system: Zika virus NS2B-NS3 protease (linked construct); assay: Primary screen NINDS Rhodamine qHTS for Zika virus inhibitors (AID 1347160); details: purified NS2B-NS3 protease, Rhodamine110 substrate fluorescence; series mostly up to 57.1 µM; activity change, negative = inhibition: at the top concentration; also: nearly all actives have a fitted effect of over 55% in size
In short: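 Single-chain NS2B-NS3 protease, 25 nM, pH 8.0; compounds preincubated 15 min. Activity: Rhodamine110 release from 1.5 microM substrate over 15 min, room temperature, data fitted to 4-parameter Hill.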

| Compound | activity change, negative = inhibition | outcome |
| --- | --- | --- |
| C=CC(C)(C)O[C@@H]1O[C@H](CO[C@@H]2OC[C@](O)(CO)[C@H]2O)[C@@H](O)[C@H](O)[C@H]1O | 39% [at 33.1 µM] (inactive) | – |
| CC(=O)OC[C@@]12[C@@H](OC(C)=O)C[C@@H](C)[C@](C)([C@@H]3C[C@H]4C=CO[C@H]4O3)[C@H]1CCC[C@]21CO1 | -0.48% [at 33.1 µM] (inactive) | – |
| CN1CC[C@@H](NC(=O)Nc2ccc(C#N)cc2)C[C@@H]1c1nc2ccccc2[nH]1 | – | inactive |
| O=C(O)Cc1nn(Cc2nc3cc(C(F)(F)F)ccc3s2)c(=O)c2nccnc12 | 14.2% (inactive) | – |
| COC1C2=C(COC2=O)C2(C)CCCC(C)(CO)C2C1OC(=O)c1ccccc1 (stereo not given) | -29.2% [at 33.1 µM] (inactive) | – |
| COC1CC(=O)C23C(=O)NC(CC(C)C)C2C(C)C(C)=CC3/C=C(\C)CCC1O (stereo not given) | 5.7% [at 33.1 µM] (inactive) | – |
| COC1=CC(=O)O[C@@H](/C=C/c2ccccc2)[C@@H]1O | -12.2% (inactive) | – |
| COC(=O)[C@@]1(C)CC[C@]2(C(=O)O[C@@H]3O[C@H](CO)[C@@H](O)[C@H](O)[C@H]3O)CC[C@]3(C)C(=CCC4[C@@]5(C)CC[C@H](O[C@@H]6O[C@H](C(=O)O)[C@@H](O)[C@H](O)[C@H]6O)C(C)(C)C5CC[C@]43C)[C@@H]2C1 (stereo not given in full) | -1.58% [at 15.1 µM] (inactive) | – |
| CCC(CC)n1ccc2c(C(=O)NCc3c(C)cc(C)[nH]c3=O)cc(C#N)cc21 | 6.46% (inactive) | – |
| CC(C)(O)CNc1nc(Nc2ccnc(C(F)(F)F)c2)nc(-c2cccc(C(F)(F)F)n2)n1 | 22% [at 33.1 µM] (inactive) | – |
| C=CC1C(O[C@@H]2O[C@H](CO)[C@@H](O)[C@H](O)[C@H]2O)OC=C(C(=O)OC)C1CC(=O)O (stereo not given in full) | 30.6% [at 33.1 µM] (inactive) | – |
| C[C@@H]1O[C@@H](O[C@H]2[C@H](O[C@H]3CC[C@@]4(C)C(CC[C@]5(C)C4CC=C4C6CC(C)(C)CC[C@]6(C(=O)O[C@@H]6O[C@H](CO[C@@H]7O[C@H](CO)[C@@H](O[C@@H]8O[C@@H](C)[C@H](O)[C@@H](O)[C@H]8O)[C@H](O)[C@H]7O)[C@@H](O)[C@H](O)[C@H]6O)CC[C@]45C)[C@]3(C)CO)OC[C@H](O)[C@@H]2O)[C@H](O)[C@H](O)[C@H]1O (stereo not given in full) | 37.8% [at 10.7 µM] (inactive) | – |
| CC(C)CNC(=O)/C=C/CCCCc1ccc2c(c1)OCO2 | -4.59% [at 33.1 µM] (inactive) | – |
| Cc1cc(C)c(S(=O)(=O)N(Cc2ccc(-c3cccc(S(C)(=O)=O)c3)cc2)Cc2ccc(C(F)(F)F)o2)c(C)c1 | 5.24% (inactive) | – |
| COC(=O)C1=CO[C@@H](O[C@@H]2O[C@H](COC(=O)/C=C/c3cc(OC)c(O)c(OC)c3)[C@@H](O)[C@H](O)[C@H]2O)[C@@H]2C(CO)=CC[C@H]12 | -8.36% [at 15.1 µM] (inactive) | – |
| C1CCN2CC3C[C@@H](CN4CCCC[C@@H]34)[C@H]2C1 | 21.9% (inactive) | – |
| COc1cc(N2CCC(N(C)C)CC2)ccc1Nc1ncc(Cl)c(Nc2ccccc2P(C)(C)=O)n1 | 18.9% (inactive) | – |
| C[C@@H]1O[C@@H](O[C@H]2[C@H](OC(=O)[C@]34CCC(C)(C)C[C@H]3C3=CCC5[C@@]6(C)C[C@H](O)[C@H](O[C@@H]7O[C@H](CO[C@@H]8OC[C@H](O)[C@H](O)[C@H]8O)[C@@H](O)[C@H](O)[C@H]7O)C(C)(C)C6CC[C@@]5(C)[C@]3(C)C[C@H]4O)OC[C@@H](O)[C@@H]2O)[C@H](O)[C@H](O[C@@H]2OC[C@](O)(CO)[C@H]2O)[C@H]1O[C@@H]1OC[C@H](O)[C@H](O[C@@H]2OC[C@@H](O)[C@H](O)[C@H]2O)[C@H]1O (stereo not given in full) | 22.5% [at 10.7 µM] (inactive) | – |
| COc1cc(C(=O)OC[C@H]2O[C@H](O[C@@]3(CO)O[C@@H](CO)[C@H](O)[C@H]3O)[C@H](O)[C@@H](O)[C@@H]2O)ccc1O | 23.6% [at 33.1 µM] (inactive) | – |
| CC(=O)OCC(=O)O[C@@H]1[C@H]2[C@@H](OC(=O)c3ccccc3)[C@@H](C)C[C@]2(O)[C@H](OC(C)=O)C2(C)[C@H]3CC(C)(C)C(=O)[C@@H]3CC1(OC(C)=O)[C@@H]2OC(C)=O (stereo not given in full) | 1.8% [at 15.1 µM] (inactive) | – |
| CCC(C)(O)C(O)C(=O)OCc1ccc(O[C@@H]2O[C@H](CO)[C@@H](O)[C@H](O)[C@H]2O)cc1 (stereo not given in full) | 18.3% [at 33.1 µM] (inactive) | – |
| CC[C@H]1OC(=O)[C@H](C)[C@@H](OC2C[C@@](C)(OC)[C@@H](O)[C@H](C)O2)[C@H](C)[C@@H](OC2O[C@H](C)C[C@H](NC)[C@H]2O)[C@](C)(O)C[C@@H](C)CN(C)[C@H](C)[C@@H](O)[C@]1(C)O (stereo not given in full) | 15.3% (inactive) | – |

From PubChem BioAssay (NCATS)
